PubChem BioAssay AID743325 (National Center for Advancing Translational Sciences (NCATS), 2014)
Calls of active or inactive are those of the source. The call rests on the fitted dose curve. Square brackets hold non-standard residues; d marks the D form. Peptide text beside a SMILES is read from it. Orn = NCCC[C@H](N)C(=O)O

Test: qHTS profiling of Chloroquine Analogs as inhibitors of Plasmodium falciparum (3D7) proliferation
Conditions: activity change, negative = inhibition: at 28.7 µM (top of the series) unless noted
Excerpt: Plasmodium falciparum is a virulent malarial parasite that kills 1-2 million people worldwide each year. Transmitted by mosquitoes, the sporozoite form of the parasite enters the blood stream to infect hepatocytes, where they become merozoites that infect red blood cells (erythrocytes). Within erythrocytes, merozoites begin a […] cycle of growth and division, after which the parasite is released to infect new red blood cells. Gametocytes, which form within erythrocytes as well, circulate in the bloodstream and are ingested by the mosquito, thereby completing the life cycle. To profile malarial isolates for differential chemical responses and to identify inhibitors of malarial growth, an assay that measures P. falciparum growth and replication within erythrocytes was employed. This assay uses a DNA binding fluorescent dye (SYBR Green) to detect parasite DNA following cell lysis. Because mature erythrocytes lack DNA, only Plasmodium-derived DNA is detected.
The SYBR Green viability assay was adapted from a method described previously (Plouffe et al., 2008). For screening 3 ul culture medium was dispensed into 1536 well black clear bottom plates (Aurora Biotechnologies) using a Multidrop Combi (Thermo Fisher Scientific Inc.), 23 nL compounds in DMSO were added by a pin tool (Kalypsys), and 5 ul of erythrocytes infected with P. falciparum (0.3% parasitemia, 2.5% hematocrit final concentration) were added. The plates were incubated at 37 C in a humidified incubator in 5% CO2 for 72 h, and 2 ul lysis buffer (20 mM Tris HCl, 10 mM EDTA, 0.16% saponin, 1.6% triton X, 10X SYBR Green I supplied as 10,000X […] by Invitrogen) was added to each well. The plates were mixed for 25 sec with gentle shaking and incubated overnight at room temperature in the dark. The following morning, fluorescence intensity at 485(14) nm excitation and 535(25) nm emission wavelengths was measured on an EnVision (Perkin Elmer) plate reader. Plate reads were normalized relative to the control inhibitor (0.29 uM artemisinin) and vehicle (DMSO) wells present on each plate and then corrected by an algorithm using vehicle-only control plates at the beginning and end of the compound plate stack.
Compound `CNCCC(Oc1ccccc1OC)c1ccccc1` (stereo not given) has an activity change, negative = inhibition of -93.6%. For `O=C(C[C@@H]1NCCC[C@@H]1O)Cn1cnc2ccccc2c1=O`, the Potency was 2.7 nM (active). With `CN([C@@H](Cc1ccc(OS(=O)(=O)c2cccc3cnccc23)cc1)C(=O)N1CCN(c2ccccc2)CC1)S(=O)(=O)c1cccc2cnccc12` the Potency was 237 nM (active). `CCN(CC)CCOc1ccc2c(=O)c3ccc(Cl)cc3n(CCN(CC)CC)c2c1` showed an activity change, negative = inhibition of -101%. For `C[C@@H]1CCC2[C@@H](C)[C@@H](O)O[C@@H]3O[C@@]4(C)CC[C@@H]1[C@@]23OO4` (stereo not given in full), the activity change, negative = inhibition was -101%. In the case of `Oc1cc(Cl)ccc1Oc1ccc(Cl)cc1Cl`, the Potency is reported as 1880 nM (active). With `O=C(Nc1ccc(Cl)cc1)Nc1ccc(Cl)c(Cl)c1` the activity change, negative = inhibition was -102%. For `CN(C)CC/C=C1\c2ccccc2COc2ccccc21`, the Potency was 2020 nM (active). For `C#C[C@]1(O)CC[C@@H]2[C@H]3CCC4=CC(=O)CC[C@H]4[C@H]3C(=C)C[C@@]21CC`, the “activity change, negative = inhibition” value was 177% (inactive). In the case of `C=Cc1c(C)c2cc3nc(cc4[nH]c(cc5nc(cc1[nH]2)C(C)=C5CCC(=O)OC)c(CCC(=O)O)c4C)[C@@]1(C)C3=CC=C(C(=O)OC)[C@H]1C(=O)OC`, the “activity change, negative = inhibition” value is reported as 179% [at 14.2 µM] (inactive). Compound `CC(C)C[C@@H]1NC(=O)[C@H](CCCN)NC(=O)[C@H](C(C)C)NC(=O)[C@@H]2CCCN2C(=O)[C@@H](Cc2ccccc2)NC(=O)[C@H](CC(C)C)NC(=O)[C@H](CCCN)NC(=O)[C@H](C(C)C)NC(=O)[C@@H]2CCCN2C(=O)[C@@H](Cc2ccccc2)NC1=O` (cyclo(V[Orn]L[dF]PV[Orn]L[dF]P)) has an activity change, negative = inhibition of -102%. In the case of `O=C1C(=O)c2ccccc2C(O)=C1C1CCC(c2ccc(Cl)cc2)CC1` (stereo not given), the Potency is reported as 0.7 nM (active). For `O=C(O)c1cn(C2CC2)c2cc(N3CCNCC3)c(F)cc2c1=O`, the “activity change, negative = inhibition” value was -11.8% (inactive). With `Cc1oncc1C(=O)Nc1ccc(C(F)(F)F)cc1` the “activity change, negative = inhibition” value was 171% (inactive). For `CCN(CC)CCOCCOC(=O)C(CC)(CC)c1ccccc1`, the “activity change, negative = inhibition” value was 31.7% (inactive). Compound `COc1cc2c(Nc3ccc(NC(=O)c4ccccc4)cc3)ncnc2cc1OCCCN1CCOCC1` has an activity change, negative = inhibition of -100%. With `CCOc1ccccc1O[C@H](c1ccccc1)[C@H]1CNCCO1` the “activity change, negative = inhibition” value was 192% (inactive). For `Cc1cccc(C)c1OCC(=O)N[C@@H](Cc1ccccc1)[C@@H](O)C[C@H](Cc1ccccc1)NC(=O)[C@H](C(C)C)N1CCCNC1=O`, the activity change, negative = inhibition was -99.8%. With `CC[C@H]1OC(=O)[C@H](C)[C@@H](O[C@H]2C[C@@](C)(OC)[C@@H](O)[C@H](C)O2)[C@H](C)[C@@H](O[C@@H]2O[C@H](C)C[C@H](N(C)C)[C@@H]2O)[C@](C)(O)C[C@@H](C)CN(C)[C@H](C)[C@@H](O)[C@]1(C)O` the Potency was 9430 nM (active). With `C[C@@H]1CC[C@H]2[C@@H](C)C(=O)O[C@@H]3OC4(C)CC[C@@H]1C32OO4` (stereo not given in full) the activity change, negative = inhibition was -99.4% [at 57.5 µM]. `COc1ccc2nc3cc(Cl)ccc3c(Nc3cc(CN4CCCC4)c(O)c(CN4CCCC4)c3)c2n1` showed an activity change, negative = inhibition of -101%. With `CSc1cccc(NC(=O)CC[C@H]2O[C@@H]3O[C@]4(C)CC[C@H]5[C@H](C)CC[C@@H]([C@@H]2C)[C@@]35OO4)c1` the Potency was 21.1 nM (active). `C[N+]1(C)CCC(=C(c2ccccc2)c2ccccc2)CC1` gave an activity change, negative = inhibition of -94.2% [at 14.2 µM]. In the case of `OB1OCc2cc(F)ccc21`, the “activity change, negative = inhibition” value is reported as 198% (inactive). Compound `COC(=O)C1C2CC3c4[nH]c5cc(OC)ccc5c4CCN3CC2CC(OC(=O)c2cc(OC)c(OC)c(OC)c2)C1OC` (stereo not given) has an activity change, negative = inhibition of -101% [at 57.5 µM]. In the case of `CC(C)N=C(N)N=C(N)Nc1ccc(Cl)cc1`, the Potency is reported as 26.6 nM (active). In the case of `Cc1cccc(C)c1OCC(N)C(C)C` (stereo not given), the activity change, negative = inhibition is reported as -97.7%. `C[C@H]1[C@@H](CCC(=O)Nc2ccc(F)cc2)O[C@@H]2O[C@]3(C)CC[C@@H]4[C@H](C)CC[C@@H]1[C@@]24OO3` showed an activity change, negative = inhibition of -100%. In the case of `CO[C@H]1O[C@@H]2O[C@@]3(C)CC[C@@H]4[C@@H](C)CC[C@@H]([C@H]1C)[C@@]24OO3`, the “activity change, negative = inhibition” value is reported as 167% (inactive). For `CCCCN(CCCC)CCC(O)c1cc2c(Cl)cc(Cl)cc2c2cc(C(F)(F)F)ccc12` (stereo not given), the Potency was 5.1 nM (active). In the case of `O=CN(O)CCCP(=O)(O)O`, the Potency is reported as 530 nM (active). With `COc1ncnc(NS(=O)(=O)c2ccc(N)cc2)c1OC` the Potency was 1500 nM (active). With `CC(CNC1CCCCC1)OC(=O)c1ccccc1` (stereo not given) the “activity change, negative = inhibition” value was 9.78% [at 14.2 µM] (inactive). In the case of `NC(=NCc1ccccc1)NC(=O)c1nc(Cl)c(N)nc1N`, the activity change, negative = inhibition is reported as -99.4%. In the case of `COc1cc2c(cc1C(F)(F)F)N(C(=O)Nc1cc(F)cc(-c3cccnc3)c1)CC2`, the Potency is reported as 3760 nM (active). For `CN(C)CCOC(c1ccccc1)c1ccccc1`, the “activity change, negative = inhibition” value was -8.32% (inactive). For `C=C[C@@H]1CN2CCC1C[C@@H]2C(O)c1ccnc2ccc(OC)cc12` (stereo not given in full), the activity change, negative = inhibition was -97.6%. In the case of `O[C@H](c1cc(C(F)(F)F)nc2c(C(F)(F)F)cccc12)[C@H]1CCCCN1`, the “activity change, negative = inhibition” value is reported as 193% [at 14.2 µM] (inactive). In the case of `Cn1cncc1[C@@](N)(c1ccc(Cl)cc1)c1ccc2c(c1)c(-c1cccc(Cl)c1)cc(=O)n2C`, the Potency is reported as 1680 nM (active). For `CC(=O)O[C@@]12CO[C@@H]1C[C@H](O)[C@@]1(C)C(=O)[C@H](O)C3=C(C)[C@@H](OC(=O)[C@H](O)[C@@H](NC(=O)OC(C)(C)C)c4ccccc4)C[C@@](O)([C@@H](OC(=O)c4ccccc4)[C@H]21)C3(C)C`, the “activity change, negative = inhibition” value was 177% (inactive).
